High-throughput results from PubChem.
GPR151 activ: activators of human GPR151, primary screen, cell-based, PathHunter beta-arrestin, luminescence. G-protein coupled receptor 151 (Homo sapiens), Q8TDV0. AID 1508602, 2020. PathHunter beta-arrestin GPR151 cells. hit rate 1% among 650,000. activation, % at 11.2 µM; in the data active = activation above about 4.9%;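 also: 0% = median of compound wells and 100% = cells with positive control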
Target sequence (Q8TDV0 whole entry, looked up): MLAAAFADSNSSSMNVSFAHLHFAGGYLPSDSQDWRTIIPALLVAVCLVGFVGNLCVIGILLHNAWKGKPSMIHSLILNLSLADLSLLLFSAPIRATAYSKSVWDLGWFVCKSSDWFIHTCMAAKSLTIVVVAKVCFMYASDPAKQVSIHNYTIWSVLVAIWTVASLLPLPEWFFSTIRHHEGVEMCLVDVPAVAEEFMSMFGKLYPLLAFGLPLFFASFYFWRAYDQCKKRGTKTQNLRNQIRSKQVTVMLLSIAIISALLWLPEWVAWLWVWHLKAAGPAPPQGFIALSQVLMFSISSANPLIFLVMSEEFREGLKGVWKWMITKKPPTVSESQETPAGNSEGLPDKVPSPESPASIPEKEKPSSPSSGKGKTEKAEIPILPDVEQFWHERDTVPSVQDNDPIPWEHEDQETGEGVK
TEAD-YAP block: TEAD-YAP interaction inhibition, primary screen, TEAD-YAP interaction inhibitor project, luminescence, HEK-TIYL cells; hit rate 1.4% among 640,000; TEAD-Gal4/YAP UAS-luciferase luminescence; inhibition, % at 9.12 µM; AID 1259422, 2018; in the data active = inhibition above about 32%;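 also: 0% = median of test compound wells and 100% = reference inhibitor wells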
FBW7 act: FBW7 E3 ligase activators, primary screen, biochemical, AlphaScreen, human | hit rate 0.13% among 650,000 | AlphaScreen FBW7–phospho-cyclin E peptide binding, activator screen | normalized activity (activation), % at 26.1 µM | F-box/WD repeat-containing protein 7 (Homo sapiens), Q969H0; in the data active = normalized activity above about 1.9%;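 also: purified mutant Fbw7 with reduced substrate affinity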
MITF primary: MITF inhibitors, primary screen, biochemical, AlphaScreen, human. Microphthalmia-associated transcription factor (Homo sapiens), O75030. AlphaScreen MITF homodimerization, bead proximity signal. inhibition, % at 2.6 µM. hit rate 0.91% among 650,000. AID 1259374, 2018; in the data active = inhibition above about 50%;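 also: 0% = vehicle wells with protein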
MITF confirm: MITF inhibitors, retest of hits, confirmation, biochemical, AlphaScreen, triplicate. inhibition, % at 2.6 µM. shares compounds with MITF primary. hit rate 16% among 4,700. AlphaScreen MITF homodimerization, biotin/His-MITF beads. AID 1259372, 2018;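 active = inhibition above a cutoff derived from the DMSO control wells, cut at about 28% in these data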;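 also: 0% = MITF dimer wells with DMSO only; inhibitors lower the bead chemiluminescence by keeping MITF from dimerizing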
AlphaScreen DR: AlphaScreen optical interference compounds, dose response, counter-screen, biochemical, HTS; shares compounds with MITF primary; AlphaScreen optical interference counterscreen, cell-free; IC50, µM; hit rate 6% among 480; call rule not given here
AS interf ctr: AlphaScreen optical interference compounds, counter-screen for MITF inhibitor project, biochemical, triplicate. shares compounds with MITF primary. LysRS AlphaScreen counterscreen, signal interference. inhibition, % at 2.6 µM. hit rate 7.6% among 4,700;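 active = inhibition above a cutoff derived from the DMSO control wells, cut at about 30% in these data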
* = called active by the depositor; nt = no result given. The list is not random: actives were taken first. Their share in the collection is about 3.5%.

SMILES	GPR151 activ	TEAD-YAP block	FBW7 act	MITF primary	MITF confirm	AS interf ctr	others
O=C(N/N=C\C(Br)=C\c1ccccc1)c1n[nH]c2c1CCCC2	1	-4	0	-2	nt	nt
O=[N+]([O-])c1ccc(S(=O)(=O)N2CCN(Cc3cccc(Cl)c3)CC2)cc1	0	8	0	64*	9	11
COc1ccc2c(c1)CC(c1nc3ccc(-c4ccnc(N)c4)cc3[nH]1)CO2 (stereo unspecified)	0	21	0	22	nt	nt
CCCC(=S)N=c1scc(CC(=O)OCC)n1C	-1	-6	0	2	nt	nt
COc1ccccc1NS(=O)(=O)c1ccc2oc(=O)ccc2c1	0	10	0	5	nt	nt
O=C(O)c1ccc(O)c(C=Nc2ccc(N=Cc3cc(C(=O)O)ccc3O)cc2)c1	-1	-11	0	70*	73*	-9	AlphaScreen DR=>6.5
COCCNCCOc1ccc(Cl)cc1C(C)(C)C	1	13	0	74*	-8	-6
COc1ccc(N(C(=O)COc2ccc(Br)cc2)S(=O)(=O)c2ccc(C)cc2)cc1	0	-13	1	62*	-2	12
O=[N+]([O-])c1ccc(N2CCCCC2)cc1NC1CC1	-1	17	0	5	nt	nt
COc1cccc(CN2CCN(Cc3ccccc3Br)CC2)c1OC	-2	-21	0	35	nt	nt
FC(F)(F)c1cccc(NCc2cn3ccccc3n2)c1	0	-24	0	1	nt	nt
COc1ccc(OC)c(-c2nc(Nc3ccccc3F)sc2CC(=O)O)c1	0	-14	0	3	nt	nt
CCOc1ncccc1C(=O)OCC(=O)Nc1oc(-c2ccco2)c(-c2ccco2)c1C#N	-1	2	0	71*	72*	5	AlphaScreen DR=>6.4
CCCCCCOc1ccc(C(=O)O)cc1	-5	0	0	-27	nt	nt
Cc1cccc(N(C)C(=O)CN(C)S(=O)(=O)c2ccc3c(c2)n(C)c(=O)c(=O)n3C)c1	0	8	0	-1	nt	nt
CCC(C)(C)NC(=O)C1CCCN1C(=O)NCc1ccccc1 (stereo unspecified)	1	2	0	5	nt	nt
CCC1Sc2cc(S(=O)(=O)CCC(=O)Nc3ccc(OC)cc3)ccc2NC1=O (stereo unspecified)	0	-1	0	-1	nt	nt
NC(=O)C1CCN(Cc2ccc(Cl)cc2)CC1	1	-7	0	9	nt	nt
CCCc1cc(C(N)=O)c(NC(=O)c2ccc(OC)c([N+](=O)[O-])c2)s1	-2	-7	0	-12	nt	nt
CCOC(=O)CCC(=O)Nc1ccc(Cl)c([N+](=O)[O-])c1	0	10	0	-2	nt	nt
N#Cc1c(C#N)c(N)n(N)c1N	1	-2	-1	94*	95*	73*
COc1ccc(N2C(=O)NC(NC(=O)c3ccccc3F)(C(F)(F)F)C2=O)cc1 (stereo unspecified)	-1	9	0	9	nt	nt
CCOc1ccc(N(CCC#N)S(=O)(=O)c2ccc(Cl)cc2)cc1	0	2	0	11	nt	nt
Fc1cc(-c2ccnc(Nc3ccc(-n4cnc(C(F)(F)F)n4)cc3)n2)cc(N2CCN(C3CC3)CC2)c1	-1	9	0	13	nt	nt
O=[N+]([O-])c1ccccc1CN1CCN(C2CCCC2)CC1	-1	1	0	73*	9	2
SMILES	GPR151 activ	TEAD-YAP block	FBW7 act	MITF primary	MITF confirm	AS interf ctr	others
CN1CCN(C(=O)c2ccc(-c3nc(NCc4nc5ccccc5[nH]4)c4ncn(-c5ccccc5)c4n3)cc2)CC1	1	12	0	9	nt	nt
CC1CN(CC(=O)N(C)CC2CCCCO2)Cc2cc(Cl)ccc2O1 (stereo unspecified)	2	5	0	55*	-4	-1
Cc1occc1C(=O)N/N=C/C=C/c1ccco1	0	-60	0	80*	44*	-17	AlphaScreen DR=>6.5
COc1cc(Nc2cc(NCCN3CCOCC3)ncn2)cc(OC)c1OC	0	-1	0	18	nt	nt
CCC(c1nnc(SCC(=O)N(C)C)o1)N(C)C (stereo unspecified)	1	6	0	81*	7	15
CC1Cc2ccccc2N1C(=O)CN1CCN(C)CC1 (stereo unspecified)	-1	5	0	77*	-16	0
O=S(=O)(NCCN1CCN(c2ccccc2F)CC1)c1ccccc1Cl	2	-5	0	72*	2	-4
O=C(O)c1cccc(S(=O)(=O)N2CCC(c3nc4ccc(Cl)cc4[nH]3)CC2)c1	2	8	0	69*	10	17
CCOC(=O)CC(=O)CSc1nc2c(sc(=S)n2-c2ccccc2)c(=O)n1-c1cc(OC)ccc1OC	0	11	0	12	nt	nt
Cc1cc(OCCN2CCCCCC2)ccc1[N+](=O)[O-]	-1	-4	0	20	nt	nt
Cc1cc(NC(=O)CCc2ccc(C)o2)no1	0	5	0	5	nt	nt
CN1CCN(CCOCCOc2ccc(Cl)cc2)CC1	0	-1	0	36	nt	nt
CCOC(=O)CNC(=O)c1ccc(OCC)c(OCC)c1	0	-1	0	-13	nt	nt
OC(CN1CCOCC1)CN1CCN(Cc2ccc3c(c2)OCO3)CC1 (stereo unspecified)	0	-1	0	76*	7	10
CC(C)CNC(=O)c1cn(C2CCCCC2)cc(C(=O)NCCc2cccnc2)c1=O	-1	-43	0	51*	3	0
CCN(CC)CCN(C)Cc1ccc([N+](=O)[O-])cc1	1	-8	0	73*	8	21
COC(=O)COc1ccc(/C=N/NC(=O)CCSc2ccc(Cl)cc2)cc1	-1	-3	1	17	nt	nt
CC(C)Nc1cc(N2CCC(=O)CC2)c2noc3c2c1C(=O)c1ccccc1-3	0	-16	0	22	nt	nt
COc1ccccc1CNCc1cc(Br)ccc1OC	-1	-2	0	70*	-11	-5
O=C(c1ccc(F)cc1)N1CCN(Cc2ccccc2[N+](=O)[O-])CC1	3	5	0	55*	-14	-5
Cc1ccc(/C=C(\C#N)C(=O)Nc2c(Cl)cccc2Cl)o1	-2	-14	0	74*	5	18
CC1CCCCC1N1CCN(Cc2ccco2)CC1 (stereo unspecified)	-1	5	0	69*	-3	5
CC(C)N(C)CCOC(=O)/C=C/c1ccco1	-1	-2	-1	59*	62*	7	AlphaScreen DR=>6.5
